# Test results reported in PubChem BioAssay (NCI).
# About 83,000 compounds went through this panel and 20% of them were active in at least one assay; those are over-represented in the sample as a whole.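 Results are percent growth after 48 hours of single-concentration exposure. 100 means growth as in untreated cells, lower positive values show inhibition; negative values down to -100 show cell death.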 A number with no mark means an inactive call. The source made the active and inactive calls. Rule for the calls: active = growth percent below 10; inactive = the rest.
# Legend:
# Assay in all cases: NCI-60 one-dose screen, 48 h (100 = growth as untreated, 0 = no growth, -100 = all killed)
# Conditions in all cases: 10 µM unless noted
# DU-145 prostate = system: DU-145 prostate
# K-562 leukemia = system: K-562 leukemia
# MALME-3M melanoma = system: MALME-3M melanoma
# MDA-MB-231 breast = system: MDA-MB-231 breast
# RXF 393 renal = system: RXF 393 renal
# SF-268 CNS = system: SF-268 CNS
# SF-295 CNS = system: SF-295 CNS
# SF-539 CNS = system: SF-539 CNS
# UACC-257 melanoma = system: UACC-257 melanoma
# M14 melanoma = system: M14 melanoma
Structure (SMILES),growth (DU-145 prostate),growth (K-562 leukemia),growth (MALME-3M melanoma),growth (MDA-MB-231 breast),growth (RXF 393 renal),growth (SF-268 CNS),growth (SF-295 CNS),growth (SF-539 CNS),growth (UACC-257 melanoma),growth (M14 melanoma)
S=c1n(CNc2ccc(Cl)nn2)nc(-c2cc(Cl)cc(Cl)c2Cl)n1/N=C/c1ccc(Cl)cc1,109%,71.7%,89.3%,92.9%,149%,107%,70%,101%,106%,55.8%
O=C(CSc1nnc(-c2ccccc2)o1)Nc1ccc(C(=O)/C=C/c2ccccc2)cc1,62.7%,8.02% (active),69.8%,83.9%,93.1%,65.8%,77.3%,84.7%,113%,66.4%
CCCCOc1c(N)cccc1C(=O)OCCN(CC)CC,103%,80.4%,100%,99.3%,100%,95.1%,103%,104%,100%,99.5%
C[C@@H]1CC2C3C[C@H](F)C4=CC(=O)C=C[C@]4(C)[C@@]3(F)[C@@H](O)C[C@]2(C)[C@@]1(O)C(=O)CO (stereo not given in full),80.8%,107%,84.7%,95.1%,120%,88.8%,116%,83.2%,88.4%,93.5%
Cc1nccc2c3ccc(OCc4cn(Cc5ccc(Br)cc5)nn4)cc3n(CCCc3ccccc3)c12,91.9%,75.5%,92.9%,79.3%,82%,81%,86.2%,77%,99.3%,103%
COc1ccc(-c2nnc(SCC(=O)Nc3ccc(C(=O)/C=C/c4ccc(Cl)cc4)cc3)o2)cc1OC,78.9%,52%,5.79% (active),76.3%,95.9%,82.2%,80.4%,54.5%,91.4%,81.7%
COc1ccc(NC(=O)COCCOCCNC[C@@H]2C(=O)O[C@H]3[C@H]2CC/C(COC(=O)OC/C2=C/CC[C@@]4(C)O[C@H]4[C@H]4OC(=O)[C@@H](CN(C)C)[C@@H]4CC2)=C\CC[C@@]2(C)O[C@@H]32)c(O)c1C(N)=O,57%,5.46% (active),-21.1% (active),21.8%,-40.5% (active),91.5%,105%,46.4%,40.5%,53.9%
O=C(Nc1ccc(-n2cc(-c3ccncc3)c(-c3ccc(O)c(Cl)c3)n2)cc1)c1ccc(Cl)c(C(F)(F)F)c1,35.3%,5.88% (active),25%,-29.1% (active),-81.6% (active),38%,-2.61% (active),2.46% (active),60.9%,-16.2% (active)
CC(=O)N[C@@H](CNC(=O)c1cc(NC(=O)c2cc(NC(=O)c3cc(NC(=O)c4nccn4C)cn3C)cn2C)cn1C)CC(=O)Nc1cn(C)c(C(=O)Nc2cc(C(=O)Nc3cc(C(=O)Nc4cc(C(=O)NCCCN(C)CCCNC(=O)c5cccc(C(=O)O)c5)n(C)c4)n(C)c3)n(C)c2)n1,53.3%,105%,122%,113%,97.6%,95.9%,47.8%,107%,113%,89.9%
CCc1c(C)c2cc3nc(NCc4ccccc4)oc3c(C)c2oc1=O,82.9%,89.5%,51.9%,62.1%,53.9%,65.9%,79.6%,33.5%,87.6%,88.3%
COc1ccc(Cn2cc(COc3ccc4c5ccnc(C)c5n(CCCc5ccccc5)c4c3)nn2)cc1,84.3%,63.2%,81.6%,65.6%,58.8%,76.6%,92.3%,58.7%,90.2%,83.1%
C#C[C@H](O)/C=C/CCCCCCC#C[C@H](O)CC[C@@H](O)C#CCCCCCC/C=C/[C@@H](O)C#C,95.7%,11.7%,-32.9% (active),63.1%,104%,85.1%,87.4%,75.9%,101%,93.1%
Cc1cc(C)c(O)c(C(=O)CC(Br)C(=O)O)c1 (stereo not given),95.3%,84.5%,111%,121%,119%,95.9%,101%,91.2%,96.2%,95.1%
Cc1ccc(-c2nc3c(N=Nc4ccc(S(N)(=O)=O)cc4)c(N)nn3c(N)c2C#N)cc1,34.6%,20.3%,48.5%,40.1%,27.9%,34.5%,49.2%,30.7%,72.3%,46.4%
Cc1cc2nc(-c3c(N)ncc(C#N)c3-c3ccc(Cl)cc3)[nH]c2cc1C,31.9%,62.9%,63%,66.4%,70.9%,73.4%,58.3%,-9.94% (active),51.9%,53.7%
O=C(Nc1ccc(-n2ccc3c(NC(=O)c4ccccc4)nccc32)cc1)Nc1cccc(C(F)(F)F)c1,31.8%,21.2%,73.4%,63.7%,10.3%,51.8%,37.1%,44.8%,68.8%,43.7%
C=C1C(=O)O[C@H]2[C@H]1CC/C(C(=O)Nc1ccc(OC)c(C(N)=O)c1O)=C\CC[C@@]1(C)O[C@@H]21,36.3%,22.9%,21%,58.4%,3.02% (active),86.3%,94.9%,60.5%,51.1%,55.8%
COc1ccc(-c2nnc(SCC(=O)N3CCN(c4cc5c(cc4F)c(=O)c(C(=O)O)cn5C4CC4)CC3)o2)cc1OC,99.3%,74.5%,101%,110%,118%,104%,89.1%,96.5%,101%,76.2%
CCCCNc1cc(C(=O)O)cc(S(N)(=O)=O)c1Oc1ccccc1,110%,98.2%,96.2%,122%,91.1%,105%,102%,105%,105%,109%
CCC1S/C(=N\N=C(/C)c2cc3ccccc3o2)N(c2ccccc2)C1=O (stereo not given),161%,79.8%,105%,85.4%,98.7%,202%,128%,135%,118%,101%
COc1ccc(/C=C/C(=O)/C=C(/C=C/c2ccc(OC)c(OC)c2OC)OB(F)F)c(OC)c1OC,42.9%,9.46% (active),16.4%,7.37% (active),6.5% (active),31.9%,56.4%,32.9%,37%,19.1%

Structure (SMILES),growth (DU-145 prostate),growth (K-562 leukemia),growth (MALME-3M melanoma),growth (MDA-MB-231 breast),growth (RXF 393 renal),growth (SF-268 CNS),growth (SF-295 CNS),growth (SF-539 CNS),growth (UACC-257 melanoma),growth (M14 melanoma)
COc1cc(NC(C)CCCN2C(=O)c3ccccc3C2=O)c2nc(C)ccc2c1OC (stereo not given),103%,66.5%,104%,78.3%,96.4%,104%,93.5%,99.4%,102%,99.9%
COc1ccc(C2=NN(C(=O)COc3ccc(Cl)cc3)C(O)(c3cc(F)c(Cl)cc3Cl)C2)cc1OC (stereo not given),9.5% (active),-66.5% (active),6.18% (active),30%,-90.8% (active),4.05% (active),75.7%,30.5%,107%,-13.4% (active)
Cc1ccc(=O)n(-c2ccc(Br)cc2F)c1,109%,99.4%,101%,103%,103%,104%,100%,98.9%,102%,97.4%
CN(C)CC/C=C1\c2ccccc2Sc2ccc(Cl)cc21,90.9%,16.4%,69.8%,69%,41.2%,68.8%,75.4%,92.3%,-54.4% (active),-57.5% (active)
C=C1C(=O)O[C@H]2[C@H]1CC/C(COC(=O)n1ccnc1C)=C\CC[C@@]1(C)O[C@@H]21,93.2%,95.4%,92.6%,106%,96.2%,101%,104%,101%,75.1%,91%
C[C@H]1C=C(C[C@@H](O)CCCCCCCCCC[C@@H](O)[C@H]2CCC(=O)O2)C(=O)O1,112%,83.5%,122%,102%,100%,115%,109%,92.5%,102%,101%
O=C(NCCNc1nccc(-c2c(-c3cccc(O)c3)nc3sccn23)n1)c1ccccc1O,67.2%,40.5%,14.6%,48.4%,50.9%,62.5%,46.4%,61.9%,14.8%,16.7%
CN(C)c1ccc(/C=c2\s/c(=C\C(=O)C(C)(C)C)[nH]c2=O)cc1,93.1%,111%,93.6%,118%,122%,93.5%,94.9%,96.6%,96.1%,101%
CC(C)(c1ccc(OCC(O)CNCc2ccco2)cc1)c1ccc(OCC(O)CNCc2ccco2)cc1 (stereo not given),92%,60.8%,98%,62.4%,76.4%,77.7%,95.2%,89.7%,92.8%,92.1%
COc1ccc2c(c1)/C(=C/c1c(-c3cc(OC)c(OC)c(OC)c3Br)nc3sccn13)C(=O)N2,114%,76%,62.1%,81.4%,118%,116%,105%,95.3%,110%,115%
Cc1ccc(-c2cn3cc([N+](=O)[O-])ccc3n2)cc1,68.8%,82%,103%,79.1%,90.4%,77.3%,101%,91.2%,87.4%,72.5%
COc1ccc(C(=O)NC(=O)Nc2ccc3c(c2)NC(=O)/C3=C\c2[nH]c(C)c(CCC(=O)O)c2C)c(F)c1,42.7%,23.9%,40.6%,71.5%,21.1%,35%,42.7%,-5.86% (active),14.1%,33.2%
CC(C)(C)NCC(O)COc1c(Br)c(Br)c(Br)c2c1OC(C)(C)C2 (stereo not given),-59.5% (active),-34.9% (active),-82.8% (active),-65.6% (active),-52.5% (active),4.14% (active),-63% (active),-84.5% (active),107%,-72.6% (active)
CCOC(=O)C1CN(Cc2ccccc2)C(=O)C1=O (stereo not given),110%,104%,92.8%,115%,112%,101%,105%,93.6%,104%,94.6%
Cc1ccc2c(c1)Nc1ccc(C)cc1C2(C)C,107%,97.4%,98.9%,114%,101%,105%,101%,95.7%,110%,98.2%
COc1ccc(-c2ccc(NC(=O)Nc3cccc(C(F)(F)F)c3)c(C)n2)cc1,68.8%,32.5%,90.6%,68.6%,85.9%,74.5%,47.6%,80.8%,61.4%,37.2%
CCCCN(CCCC)c1ccc(C(=N)c2ccc(N(C)C)cc2)cc1,-21% (active),-30.9% (active),-81.6% (active),-76.7% (active),-75% (active),-21.8% (active),-72.1% (active),-89.1% (active),-62.8% (active),-93.3% (active)
Cc1ccccc1C[P+](c1ccccc1)(c1ccccc1)c1ccccc1,32.4%,22.4%,5.05% (active),46.3%,50.4%,16.7%,25.2%,33.6%,-1.88% (active),29.2%
CCOC(=O)c1noc2c1CCc1cn(Cc3cc(OC)cc(OC)c3)cc1-2,104%,102%,107%,117%,113%,96.8%,95.3%,98.8%,101%,101%
C=CC(=O)Nc1cccc(Nc2nc(Nc3ccc(OCCOC(F)F)cc3)ncc2F)c1,34.7%,19.9%,46.3%,66.3%,9.55% (active),40.5%,52.5%,31.4%,52.7%,29%
